Screens from PubChem BioAssay.
AMA1 RON2 block: qHTS for Inhibitors of AMA1-RON; Towards Development of Antimalarial Drug Lead: Primary Screen; AID 720542, 2013; AlphaScreen AMA1-biotinylated RON2 peptide binding; Potency, µM (titrated, usually from 58.2 µM), usual class: inhibitors; actives 0.2% (n = 360,000); Plasmodium falciparum AMA1 (3D7) - RON2 peptide interaction; note: nearly all actives have a fitted effect of over 45% in size
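AMA1 (3D7) with his tag at 25 nM final met compounds first, then biotinylated RON2 peptide at 25 nM; detection used donor plus acceptor beads, 10 µg/mL apiece, read by AlphaScreen after 30 min at room temperature.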
AmpC inh no detg: qHTS Inhibitors of AmpC Beta-Lactamase (assay without detergent); actives 0.52% (n = 330,000); AmpC nitrocefin hydrolysis, absorbance 480 nm, 0.0001% Triton; P00811; Potency, µM (titrated, usually from 57.1 µM), hits mostly inhibitors; note: nearly all actives have a fitted effect of over 20% in size
Target sequence (P00811 whole entry, looked up): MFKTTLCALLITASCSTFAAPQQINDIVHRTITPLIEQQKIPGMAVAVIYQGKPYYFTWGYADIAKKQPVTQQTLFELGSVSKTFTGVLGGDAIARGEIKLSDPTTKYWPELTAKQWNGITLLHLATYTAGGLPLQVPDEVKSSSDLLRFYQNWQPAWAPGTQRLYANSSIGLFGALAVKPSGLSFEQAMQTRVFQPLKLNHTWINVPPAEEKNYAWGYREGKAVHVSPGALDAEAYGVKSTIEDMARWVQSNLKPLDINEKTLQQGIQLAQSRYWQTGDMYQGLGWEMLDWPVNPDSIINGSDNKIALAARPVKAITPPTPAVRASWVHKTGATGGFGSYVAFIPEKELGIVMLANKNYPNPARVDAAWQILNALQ
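AmpC (5.3 nM in the dispensed reagent) in 20 mM phosphate pH 7.0 with 0.01% (detergent screen) or 0.0001% Triton X-100 was preincubated with compounds for 15 min at room temperature. Nitrocefin was then added from an 800 uM solution, and hydrolysis was followed at 480 nm.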
Sm TGR inh: qHTS Assay for the Inhibitors of Schistosoma Mansoni Peroxiredoxins; purified TGR, DTNB reduction, TNB absorbance 405 nm; Schistosoma mansoni thioredoxin glutathione reductase (TGR), Q962Y6; Potency, µM (series often up to 114 µM), actives largely listed as inhibitors; actives 3% (n = 360,000); note: nearly all actives have a fitted effect of over 60% in size
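TGR 20 nM + NADPH 100 uM (dispensed conc.), cpd preinc 15 min RT; start with NADPH (500 uM addition) then DTNB (15 mM addition). Kinetic TNB absorbance, 405 nm filter. Four-parameter Hill fit across titration.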
RE007 growth inh: qHTS Assay for Inhibitors of the HIV-1 protein Vpr. S. pombe RE007 Vpr strain, BacTiter-Glo ATP luminescence, 24 h. Potency, µM (doses to about 92.2 µM), hits mostly inhibitors. actives 0.21% (n = 360,000). AID 651644, 2012; active = well fitted falling curve with a large enough effect; inconclusive = small, poorly fitted or top-dose-only effect; inactive = no such curve, though single readings can be large or run the other way; note: nearly all actives have a fitted effect of over 50% in size
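Fission yeast strain RE007, carrying one chromosomally integrated HIV-1 vpr copy, was seeded at OD 0.01 in PMG+AL medium with 23 nL pinned compound. After 24 h at 30 °C and 99% humidity, viability was read by BacTiter-Glo luminescence.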
AmpC inh detg: qHTS Inhibitors of AmpC Beta-Lactamase (assay with detergent); P00811; AmpC hydrolysis of nitrocefin, absorbance 480 nm, 0.01% Triton; Potency, µM (top dose mostly 114 µM), actives largely listed as inhibitors; actives 0.041% (n = 370,000); AID 485294, 2010; note: nearly all actives have a fitted effect of over 25% in size
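AmpC (5.3 nM in the dispensed reagent) in 20 mM phosphate pH 7.0 with 0.01% (detergent screen) or 0.0001% Triton X-100 was preincubated with compounds for 15 min at room temperature. Nitrocefin was then added from an 800 uM solution, and hydrolysis was followed at 480 nm.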
Large screens that a line does not name were inactive. Hits are enriched below; roughly 3.2% of the tested compounds scored in any of these assays. Unless noted, calls come from the whole dose curve; as a rule, active = well fitted curve in the direction sought with a large enough effect; inconclusive = small, poorly fitted or top-dose-only effect, or another doubt; inactive = no such curve, though single readings can be large; an effect the other way counts as inactive or inconclusive.

O=C(CSc1nc2ccsc2c(=O)n1-c1ccc(Br)cc1)NCc1ccccc1	none (no result: AMA1 RON2 block, AmpC inh no detg, RE007 growth inh)
CCC(NC(=O)Nc1cccc(C)c1)c1c(-n2cccc2)sc2c1CCN(C)C2 (stereo not given)	none (no result: AMA1 RON2 block, AmpC inh no detg, RE007 growth inh)
COC(=O)c1ccccc1NC(=O)c1ccc(COc2cccc3ccccc23)o1	Sm TGR inh 56µM
O=C(Sc1ccccc1)c1cccc(Cn2cc(C(F)(F)F)ccc2=O)c1	Sm TGR inh 22µM
Cc1ccc(NS(=O)(=O)c2ccc(Br)cc2)nc1	none (no result: Sm TGR inh)
CC(CC(=O)NC1CCSC1=O)c1ccccc1 (stereo not given)	none
COc1ccc(OC)c(NC(=O)CSc2ccc(-c3cccs3)nn2)c1	none (no result: AMA1 RON2 block, AmpC inh no detg, RE007 growth inh)
COc1ccc(C(C(=O)NC2CCCCC2)N(C(=O)CCl)c2ccc(Cl)cc2)cc1 (stereo not given)	Sm TGR inh 1.6µM
CCOc1cc(C(=O)NC(=S)Nc2ccc(Cl)c(C(=O)O)c2)cc(OCC)c1OCC	Sm TGR inh 32µM
CCCC(=O)Nc1ccc(-c2csc(NNC(C)=O)n2)cc1	Sm TGR inh 25µM
CC(=O)c1ccccc1Oc1nc(CN2CCOCC2)nc2scc(-c3cccs3)c12	Sm TGR inh 45µM
COC(=O)c1ccc(C(=O)OC)c(NC(=O)/C=C/C(=O)O)c1	Sm TGR inh 10µM
O=c1[nH]c2cc3c(cc2cc1C(c1nnnn1Cc1ccccc1)N1CCCCCC1)OCCO3 (stereo not given)	Sm TGR inh inconclusive, AmpC inh detg inconclusive
O=C(CC(=O)Nc1ccccc1F)Nc1ccc2nc3n(c(=O)c2c1)CCCCC3	none (no result: AMA1 RON2 block, AmpC inh no detg, RE007 growth inh)
CCc1c(CN2CCN(c3ccc(F)cc3)CC2)csc1C	none (no result: AMA1 RON2 block, AmpC inh no detg, RE007 growth inh)
COc1ccc(-n2nc3c(c2NC(=O)CBr)CSC3)cc1	Sm TGR inh 40µM
Cc1cc(C)nc(NS(=O)(=O)c2ccc(NC(=S)NC(=O)c3cccnc3)cc2)n1	Sm TGR inh inconclusive
Cc1ccc(CNC(=O)c2cc3c(=O)n(C)c4ccccc4c3n2C)o1	AmpC inh detg inconclusive
CCc1ccccc1NC(=O)NC(CC)Cn1nnc2ccccc2c1=O (stereo not given)	none (no result: AMA1 RON2 block, AmpC inh no detg, RE007 growth inh)
COc1ccc(Cn2c(CCC(=O)Nc3cc(OC)c(OC)c(OC)c3)nc3cccnc32)cc1	none (no result: AMA1 RON2 block, AmpC inh no detg, RE007 growth inh)
CC(C)CC(=O)/C=C/n1c(=S)oc2ccccc21	Sm TGR inh 6.3µM, AmpC inh detg inconclusive
Cc1ccc(C)c(NC(=O)CSc2ncc3c(n2)-c2cc(Cl)ccc2N(Cc2ccccc2F)S3(=O)=O)c1	none (no result: AMA1 RON2 block, AmpC inh no detg, RE007 growth inh)
O=C1CCCC(O)=C1C(C#Cc1ccccc1)C1=C(O)CCCC1=O	Sm TGR inh 3.2µM, RE007 growth inh inconclusive, AmpC inh detg inconclusive
Cc1c(C(O)CN2CCN(Cc3ccc4c(c3)OCO4)CC2)c2ccccc2n1C (stereo not given)	Sm TGR inh 28.2µM, AmpC inh detg inconclusive
Cc1c(C(=O)N2CCC(C)CC2)c(S(=O)(=O)NCc2ccc(Br)cc2)c(C)n1C	none (no result: AMA1 RON2 block, AmpC inh no detg, RE007 growth inh)
Cc1ccc(NCN2C(=O)C3C4C=CC(C4)C3C2=O)cc1 (stereo not given)	none
CCN(CCO)c1nc(SC)nc2c1sc1nc(-c3ccco3)c3c(c12)CCC3	Sm TGR inh 3.5µM
O=C(COC(=O)c1ccccc1Nc1ccccc1)c1ccccc1	none
CCCCCCC(=O)N(O)C1CC(=O)N(Cc2ccccc2)C1=O (stereo not given)	Sm TGR inh inconclusive, AmpC inh detg inconclusive
O=[N+]([O-])c1c(Nc2ccccn2)cc(Cl)c2nonc12	Sm TGR inh 0.89µM, RE007 growth inh 8.9µM
CC1Oc2ccccc2N(Cc2cccc(F)c2)C1=O (stereo not given)	Sm TGR inh 89µM
COc1ccccc1-c1nnc2n(CCc3ccccc3)c(=O)c3ccccc3n12	none (no result: AMA1 RON2 block, AmpC inh no detg, RE007 growth inh)
Cc1cccc(NC(=O)CSc2nc3c(c(=O)[nH]2)CN(Cc2ccc4c(c2)OCO4)CC3)c1C	none (no result: AMA1 RON2 block, AmpC inh no detg, RE007 growth inh)
O=C(CNCc1cccs1)Nc1ccc(N2CCCCCC2)cc1	AMA1 RON2 block 35µM
CCCCN(C(=O)C1CCCC1)c1c(N)n(CC(C)C)c(=O)[nH]c1=O	Sm TGR inh 31.6µM
Cc1ccccc1NC(=S)c1ccc2ccccc2n1	Sm TGR inh 50µM
